# Results as given in publication PMC7862700, “An all-to-all approach to the identification of sequence-specific readers for epigenetic DNA modifications on cytosine”.
# What was measured:
# Test in all cases: DAPPL (digital affinity profiling via proximity ligation, sequencing); 10 mM Tris-HCl pH 7.5, 50 mM NaCl, 1 mM DTT, 4% glycerol, room temperature, 30 min; GST-TFs on glutathione beads, 16-mer random dsDNA library, 0.1% formaldehyde crosslink after washing; high values mean tight binding
# Details in all cases: protein: recombinant; tags: N-terminal GST; dsDNA, one strand shown
# [1] = molecular target: T1, FLI1 (Homo sapiens, UniProt Q01543 1-452)
# T1 sequence: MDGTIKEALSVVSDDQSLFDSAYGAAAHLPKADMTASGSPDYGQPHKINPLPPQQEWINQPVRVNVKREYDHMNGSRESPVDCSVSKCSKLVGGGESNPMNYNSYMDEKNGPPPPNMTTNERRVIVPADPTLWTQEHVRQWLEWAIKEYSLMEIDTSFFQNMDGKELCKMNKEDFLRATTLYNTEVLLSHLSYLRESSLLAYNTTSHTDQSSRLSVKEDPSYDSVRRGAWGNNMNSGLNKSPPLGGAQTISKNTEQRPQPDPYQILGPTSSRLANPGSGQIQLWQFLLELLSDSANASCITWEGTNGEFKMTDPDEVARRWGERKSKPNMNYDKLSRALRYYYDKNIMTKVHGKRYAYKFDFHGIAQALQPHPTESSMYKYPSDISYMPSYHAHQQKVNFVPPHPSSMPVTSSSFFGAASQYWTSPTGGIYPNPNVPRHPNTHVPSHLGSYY
# In short: (§1)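 After expression in yeast as GST fusions, human transcription factors were bound to glutathione beads, DNA-barcoded and mixed with a tag-only sample. The pools were incubated with 200 nmole of a 16-mer random double-stranded DNA library in Tris/NaCl/DTT/glycerol buffer (30 min, room temperature), washed and crosslinked with 0.1% formaldehyde. Proximity ligation with BsaI/T4 ligase ran for 1 h at 37 °C, before PCR amplification and sequencing on an Illumina NextSeq500. Binding signal is a hexamer's read frequency for a factor divided by its frequency for the tag-only sample.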
# [2] = molecular target: T2, ELK1 (Homo sapiens, UniProt P19419 1-428)
# T2 sequence: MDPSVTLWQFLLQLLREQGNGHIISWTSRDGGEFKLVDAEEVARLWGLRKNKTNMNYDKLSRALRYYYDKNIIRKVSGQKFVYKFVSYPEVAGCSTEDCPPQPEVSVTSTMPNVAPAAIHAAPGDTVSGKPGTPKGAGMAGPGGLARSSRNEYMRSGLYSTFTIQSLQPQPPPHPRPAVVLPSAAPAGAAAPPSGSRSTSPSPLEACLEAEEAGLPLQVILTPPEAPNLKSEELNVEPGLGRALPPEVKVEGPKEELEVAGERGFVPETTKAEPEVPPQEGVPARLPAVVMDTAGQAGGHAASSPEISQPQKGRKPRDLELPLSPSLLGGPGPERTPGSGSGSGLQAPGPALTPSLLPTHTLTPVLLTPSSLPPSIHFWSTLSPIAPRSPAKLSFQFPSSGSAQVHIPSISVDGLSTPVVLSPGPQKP
# In short: as §1
# [3] = molecular target: T3, GABPA (Homo sapiens, UniProt Q06546 1-454)
# T3 sequence: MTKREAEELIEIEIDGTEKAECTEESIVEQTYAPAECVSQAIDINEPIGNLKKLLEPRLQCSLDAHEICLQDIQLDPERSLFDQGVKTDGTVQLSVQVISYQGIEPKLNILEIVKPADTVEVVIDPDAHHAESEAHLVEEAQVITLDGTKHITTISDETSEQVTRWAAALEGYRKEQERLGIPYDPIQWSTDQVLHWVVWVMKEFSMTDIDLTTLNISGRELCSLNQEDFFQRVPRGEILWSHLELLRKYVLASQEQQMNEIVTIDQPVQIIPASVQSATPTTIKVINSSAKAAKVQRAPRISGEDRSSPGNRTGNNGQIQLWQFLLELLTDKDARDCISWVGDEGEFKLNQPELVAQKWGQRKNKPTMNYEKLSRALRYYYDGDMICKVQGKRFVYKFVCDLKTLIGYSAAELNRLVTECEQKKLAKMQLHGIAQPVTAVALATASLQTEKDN
# In short: as §1
# [4] = molecular target: T4, ERG (Homo sapiens, UniProt P11308 1-479)
# T4 sequence: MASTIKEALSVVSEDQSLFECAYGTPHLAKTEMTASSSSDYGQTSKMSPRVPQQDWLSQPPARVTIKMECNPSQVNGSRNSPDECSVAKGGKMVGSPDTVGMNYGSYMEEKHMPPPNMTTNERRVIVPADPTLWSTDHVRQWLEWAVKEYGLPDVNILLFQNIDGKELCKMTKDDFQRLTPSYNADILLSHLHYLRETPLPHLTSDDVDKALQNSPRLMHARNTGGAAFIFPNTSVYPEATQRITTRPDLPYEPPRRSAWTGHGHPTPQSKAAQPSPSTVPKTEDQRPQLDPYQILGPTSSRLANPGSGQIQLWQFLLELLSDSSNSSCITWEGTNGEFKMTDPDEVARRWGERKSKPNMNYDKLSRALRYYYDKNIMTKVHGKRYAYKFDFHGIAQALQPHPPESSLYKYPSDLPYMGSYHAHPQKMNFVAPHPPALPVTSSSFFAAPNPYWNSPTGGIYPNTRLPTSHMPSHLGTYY
# In short: as §1
# [5] = molecular target: ELF1 (Homo sapiens, UniProt P32519 1-619)
# ELF1, sequence (P32519 whole entry): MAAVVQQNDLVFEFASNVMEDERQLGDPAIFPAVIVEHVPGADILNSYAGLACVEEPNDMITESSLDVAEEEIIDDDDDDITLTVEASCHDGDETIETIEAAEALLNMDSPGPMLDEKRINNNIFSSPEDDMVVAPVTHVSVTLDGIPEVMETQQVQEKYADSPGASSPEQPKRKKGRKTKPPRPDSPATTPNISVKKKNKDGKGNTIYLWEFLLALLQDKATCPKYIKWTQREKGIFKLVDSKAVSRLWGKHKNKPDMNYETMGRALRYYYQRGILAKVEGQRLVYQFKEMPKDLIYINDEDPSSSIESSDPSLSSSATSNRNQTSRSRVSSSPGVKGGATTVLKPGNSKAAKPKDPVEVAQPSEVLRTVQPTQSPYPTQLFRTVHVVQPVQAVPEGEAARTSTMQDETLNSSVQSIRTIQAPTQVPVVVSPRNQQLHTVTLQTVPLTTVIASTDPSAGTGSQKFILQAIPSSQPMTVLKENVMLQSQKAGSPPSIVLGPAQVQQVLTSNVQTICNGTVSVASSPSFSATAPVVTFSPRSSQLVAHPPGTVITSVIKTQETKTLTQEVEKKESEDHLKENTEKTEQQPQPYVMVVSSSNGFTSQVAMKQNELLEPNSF
# In short: as §1
# [6] = molecular target: T5, EHF (Homo sapiens, UniProt Q9NZC4 1-300)
# T5 sequence: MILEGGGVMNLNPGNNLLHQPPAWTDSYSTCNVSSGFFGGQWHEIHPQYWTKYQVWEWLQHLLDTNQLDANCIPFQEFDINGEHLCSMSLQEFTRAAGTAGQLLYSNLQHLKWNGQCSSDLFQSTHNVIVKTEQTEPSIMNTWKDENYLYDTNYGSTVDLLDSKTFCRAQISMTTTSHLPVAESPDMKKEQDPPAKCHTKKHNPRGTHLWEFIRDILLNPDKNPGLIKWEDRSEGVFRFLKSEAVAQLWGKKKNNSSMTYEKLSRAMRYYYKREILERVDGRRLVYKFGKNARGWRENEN
# In short: as §1
# [7] = molecular target: SPI1 (Homo sapiens, UniProt P17947 1-270)
# In short: as §1
# [8] = molecular target: SPIB (Homo sapiens, UniProt Q01892 1-262)
# SPIB, sequence (Q01892 whole entry): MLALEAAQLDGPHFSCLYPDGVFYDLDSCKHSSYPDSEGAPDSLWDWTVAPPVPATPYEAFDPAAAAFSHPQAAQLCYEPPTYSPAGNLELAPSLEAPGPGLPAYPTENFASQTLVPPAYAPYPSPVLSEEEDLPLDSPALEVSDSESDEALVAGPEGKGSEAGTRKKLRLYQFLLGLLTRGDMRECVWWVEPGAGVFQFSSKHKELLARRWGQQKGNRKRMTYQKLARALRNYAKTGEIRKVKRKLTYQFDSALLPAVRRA
# In short: as §1
# [9] = molecular target: T6, ELK3 (Homo sapiens, UniProt P41970 1-407)
# T6 sequence: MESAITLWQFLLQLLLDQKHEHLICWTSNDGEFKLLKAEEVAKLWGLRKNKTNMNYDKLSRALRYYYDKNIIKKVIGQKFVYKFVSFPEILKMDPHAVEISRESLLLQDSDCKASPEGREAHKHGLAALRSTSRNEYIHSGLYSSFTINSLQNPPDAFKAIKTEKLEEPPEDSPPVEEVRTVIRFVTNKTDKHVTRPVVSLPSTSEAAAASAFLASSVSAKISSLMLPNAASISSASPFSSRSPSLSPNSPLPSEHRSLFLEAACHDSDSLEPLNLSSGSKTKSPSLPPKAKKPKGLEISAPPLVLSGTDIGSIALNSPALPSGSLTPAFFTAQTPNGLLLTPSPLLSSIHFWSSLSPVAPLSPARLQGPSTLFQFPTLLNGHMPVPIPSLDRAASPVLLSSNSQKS
# In short: as §1
# [10] = molecular target: T7, FEV (Homo sapiens, UniProt Q99581 1-238)
# T7 sequence: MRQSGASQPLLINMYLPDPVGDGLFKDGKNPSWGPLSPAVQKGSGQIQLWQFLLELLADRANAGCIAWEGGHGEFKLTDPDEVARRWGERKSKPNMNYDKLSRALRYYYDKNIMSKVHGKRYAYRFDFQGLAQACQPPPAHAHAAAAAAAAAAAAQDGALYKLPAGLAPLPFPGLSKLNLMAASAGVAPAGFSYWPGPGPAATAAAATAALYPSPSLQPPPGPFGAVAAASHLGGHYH
# In short: as §1
# [11] = molecular target: ETV5 (Homo sapiens, UniProt P41161 1-510)
# ETV5, sequence (P41161 whole entry): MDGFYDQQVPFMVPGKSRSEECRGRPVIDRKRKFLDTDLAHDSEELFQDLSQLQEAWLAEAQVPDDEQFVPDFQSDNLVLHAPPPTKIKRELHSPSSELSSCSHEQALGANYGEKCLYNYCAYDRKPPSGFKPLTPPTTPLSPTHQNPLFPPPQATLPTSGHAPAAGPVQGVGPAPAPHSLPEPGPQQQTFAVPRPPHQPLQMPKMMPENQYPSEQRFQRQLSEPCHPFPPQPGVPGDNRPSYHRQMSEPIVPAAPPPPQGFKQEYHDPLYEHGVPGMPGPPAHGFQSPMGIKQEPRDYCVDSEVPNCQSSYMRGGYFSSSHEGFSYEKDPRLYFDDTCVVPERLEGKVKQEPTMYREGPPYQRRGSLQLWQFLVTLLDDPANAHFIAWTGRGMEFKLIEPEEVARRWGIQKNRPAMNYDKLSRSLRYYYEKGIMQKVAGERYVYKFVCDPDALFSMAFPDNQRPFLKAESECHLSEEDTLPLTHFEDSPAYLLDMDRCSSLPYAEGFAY
# In short: as §1
# [12] = molecular target: T8, SPIC (Homo sapiens, UniProt Q8N5J4 1-248)
# T8 sequence: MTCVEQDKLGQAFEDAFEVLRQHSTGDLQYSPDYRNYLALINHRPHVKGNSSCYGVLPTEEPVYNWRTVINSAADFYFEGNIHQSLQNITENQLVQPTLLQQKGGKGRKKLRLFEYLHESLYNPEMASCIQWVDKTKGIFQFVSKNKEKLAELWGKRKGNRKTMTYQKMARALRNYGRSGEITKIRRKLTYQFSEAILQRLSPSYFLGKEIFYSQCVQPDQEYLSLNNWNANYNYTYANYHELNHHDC
# In short: as §1
# [13] = molecular target: ELF4 (Homo sapiens, UniProt Q99607 1-663)
# ELF4, sequence (Q99607 whole entry): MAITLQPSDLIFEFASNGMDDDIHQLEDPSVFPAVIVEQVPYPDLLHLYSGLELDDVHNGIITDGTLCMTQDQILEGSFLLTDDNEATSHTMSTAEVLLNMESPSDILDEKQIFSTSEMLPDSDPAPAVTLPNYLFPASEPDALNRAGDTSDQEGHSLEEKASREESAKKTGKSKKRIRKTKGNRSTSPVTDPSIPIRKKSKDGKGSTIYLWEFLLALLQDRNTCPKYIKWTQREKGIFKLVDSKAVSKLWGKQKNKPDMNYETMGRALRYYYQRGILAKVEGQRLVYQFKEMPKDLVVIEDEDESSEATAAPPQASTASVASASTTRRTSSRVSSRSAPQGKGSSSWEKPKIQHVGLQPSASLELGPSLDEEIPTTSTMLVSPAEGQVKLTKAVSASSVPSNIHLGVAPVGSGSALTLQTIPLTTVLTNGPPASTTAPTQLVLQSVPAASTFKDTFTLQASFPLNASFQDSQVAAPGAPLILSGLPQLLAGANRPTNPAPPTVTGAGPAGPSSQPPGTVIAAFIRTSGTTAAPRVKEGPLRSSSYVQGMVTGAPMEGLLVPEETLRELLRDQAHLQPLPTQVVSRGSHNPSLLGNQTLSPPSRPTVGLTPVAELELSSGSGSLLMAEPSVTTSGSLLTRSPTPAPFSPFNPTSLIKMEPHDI
# In short: as §1
# [14] = molecular target: T9, ELK4 (Homo sapiens, UniProt P28324-2 1-405)
# T9 sequence: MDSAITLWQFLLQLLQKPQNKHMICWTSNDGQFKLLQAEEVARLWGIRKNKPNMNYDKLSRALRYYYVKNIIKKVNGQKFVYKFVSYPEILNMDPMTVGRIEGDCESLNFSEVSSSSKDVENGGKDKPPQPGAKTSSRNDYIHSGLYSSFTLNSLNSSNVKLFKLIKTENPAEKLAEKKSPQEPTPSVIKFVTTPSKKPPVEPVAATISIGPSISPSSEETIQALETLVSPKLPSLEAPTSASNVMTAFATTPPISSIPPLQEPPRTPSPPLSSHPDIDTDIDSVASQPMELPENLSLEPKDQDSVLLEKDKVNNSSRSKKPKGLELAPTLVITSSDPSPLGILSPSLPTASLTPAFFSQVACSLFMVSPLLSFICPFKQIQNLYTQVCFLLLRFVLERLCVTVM
# In short: as §1
# [15] = molecular target: T10, ETV2 (Homo sapiens, UniProt O00321 1-342)
# T10 sequence: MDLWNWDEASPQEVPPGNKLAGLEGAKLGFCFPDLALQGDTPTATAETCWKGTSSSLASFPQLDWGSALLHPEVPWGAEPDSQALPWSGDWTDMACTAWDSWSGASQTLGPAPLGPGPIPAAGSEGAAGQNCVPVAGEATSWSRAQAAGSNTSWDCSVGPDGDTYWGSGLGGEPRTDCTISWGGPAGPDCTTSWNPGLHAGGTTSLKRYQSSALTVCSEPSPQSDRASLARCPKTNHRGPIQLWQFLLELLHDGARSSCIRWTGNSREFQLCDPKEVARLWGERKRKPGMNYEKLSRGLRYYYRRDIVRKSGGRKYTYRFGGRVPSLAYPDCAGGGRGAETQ
# In short: as §1
# [16] = molecular target: T11, ELF3 (Homo sapiens, UniProt P78545 1-371)
# T11 sequence: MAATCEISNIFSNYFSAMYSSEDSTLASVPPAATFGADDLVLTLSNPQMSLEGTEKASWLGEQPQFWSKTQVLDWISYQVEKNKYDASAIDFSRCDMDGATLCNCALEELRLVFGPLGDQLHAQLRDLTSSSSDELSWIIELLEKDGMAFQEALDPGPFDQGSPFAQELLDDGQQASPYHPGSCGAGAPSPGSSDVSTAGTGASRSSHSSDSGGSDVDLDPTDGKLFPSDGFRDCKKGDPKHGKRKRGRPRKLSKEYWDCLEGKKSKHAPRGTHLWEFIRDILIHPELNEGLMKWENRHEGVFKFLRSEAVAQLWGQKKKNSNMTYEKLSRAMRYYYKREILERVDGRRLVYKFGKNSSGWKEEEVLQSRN
# In short: as §1
# [17] = molecular target: ETV1 (Homo sapiens, UniProt P50549 1-477)
# ETV1, sequence (P50549 whole entry): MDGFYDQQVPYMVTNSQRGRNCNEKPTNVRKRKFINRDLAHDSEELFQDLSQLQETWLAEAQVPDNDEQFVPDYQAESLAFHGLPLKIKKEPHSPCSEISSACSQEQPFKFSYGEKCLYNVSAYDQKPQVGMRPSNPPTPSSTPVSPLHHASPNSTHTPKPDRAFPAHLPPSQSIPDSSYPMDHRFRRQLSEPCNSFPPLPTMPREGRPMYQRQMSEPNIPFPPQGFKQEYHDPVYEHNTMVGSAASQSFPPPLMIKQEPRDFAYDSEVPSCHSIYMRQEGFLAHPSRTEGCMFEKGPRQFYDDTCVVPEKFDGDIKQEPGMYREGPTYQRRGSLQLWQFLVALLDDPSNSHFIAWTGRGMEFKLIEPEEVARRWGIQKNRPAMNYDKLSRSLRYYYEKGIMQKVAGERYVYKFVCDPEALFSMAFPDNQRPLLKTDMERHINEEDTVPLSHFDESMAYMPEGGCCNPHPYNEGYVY
# In short: as §1
sequence,measurement,setting,value
CCCAAC,binding signal,[1],"1.13 fold enrichment (6-mer frequency, TF over GST control)"
same,binding signal,[2],"1.14 fold enrichment (6-mer frequency, TF over GST control)"
same,binding signal,[3],"1.09 fold enrichment (6-mer frequency, TF over GST control)"
same,binding signal,[4],"1.15 fold enrichment (6-mer frequency, TF over GST control)"
same,binding signal,[5],"1.13 fold enrichment (6-mer frequency, TF over GST control)"
same,binding signal,[6],"1.16 fold enrichment (6-mer frequency, TF over GST control)"
same,binding signal,[7],"1.07 fold enrichment (6-mer frequency, TF over GST control)"
same,binding signal,[8],"1.11 fold enrichment (6-mer frequency, TF over GST control)"
same,binding signal,[9],"1.02 fold enrichment (6-mer frequency, TF over GST control)"
same,binding signal,[10],"1.17 fold enrichment (6-mer frequency, TF over GST control)"
same,binding signal,[11],"1.11 fold enrichment (6-mer frequency, TF over GST control)"
same,binding signal,[12],"1.17 fold enrichment (6-mer frequency, TF over GST control)"
same,binding signal,[13],"1.22 fold enrichment (6-mer frequency, TF over GST control)"
same,binding signal,[14],"1.18 fold enrichment (6-mer frequency, TF over GST control)"
same,binding signal,[15],"1.03 fold enrichment (6-mer frequency, TF over GST control)"
same,binding signal,[16],"1.17 fold enrichment (6-mer frequency, TF over GST control)"
same,binding signal,[17],"1.13 fold enrichment (6-mer frequency, TF over GST control)"
TGTCCG,binding signal,[1],"1.47 fold enrichment (6-mer frequency, TF over GST control)"
same,binding signal,[2],"1.42 fold enrichment (6-mer frequency, TF over GST control)"
same,binding signal,[3],"1.48 fold enrichment (6-mer frequency, TF over GST control)"
same,binding signal,[4],"1.58 fold enrichment (6-mer frequency, TF over GST control)"
same,binding signal,[5],"1.41 fold enrichment (6-mer frequency, TF over GST control)"
same,binding signal,[6],"1.42 fold enrichment (6-mer frequency, TF over GST control)"
same,binding signal,[7],"1.2 fold enrichment (6-mer frequency, TF over GST control)"
same,binding signal,[8],"1.56 fold enrichment (6-mer frequency, TF over GST control)"
same,binding signal,[9],"1.39 fold enrichment (6-mer frequency, TF over GST control)"
same,binding signal,[10],"1.61 fold enrichment (6-mer frequency, TF over GST control)"
same,binding signal,[11],"1.61 fold enrichment (6-mer frequency, TF over GST control)"
same,binding signal,[12],"1.36 fold enrichment (6-mer frequency, TF over GST control)"
same,binding signal,[13],"1.41 fold enrichment (6-mer frequency, TF over GST control)"
same,binding signal,[14],"1.32 fold enrichment (6-mer frequency, TF over GST control)"
same,binding signal,[15],"1.29 fold enrichment (6-mer frequency, TF over GST control)"
same,binding signal,[16],"1.48 fold enrichment (6-mer frequency, TF over GST control)"
same,binding signal,[17],"1.6 fold enrichment (6-mer frequency, TF over GST control)"
